Data reported in PubChem BioAssay (EPA / NIEHS).
Inconclusive results are not listed. Calls of active or inactive are those of the source. How the source made its calls: active means hit-call score of the fitted dose curve at least 0.9, where 1 is the maximum; inconclusive means response in the unintended direction; inactive means score below 0.9.

Test: ACEA_ER_80hr: ACEA Biosciences xCELLigence Real-Time Cell Analysis on Estrogen Receptor Agonism for Proliferation (AID 2282667)
Conditions: T47D proliferation, impedance (xCELLigence), 80 h
Method in brief: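 T-47D cells monitored by electrical impedance (xCELLigence) with compound present throughout; 80 h timepoint, positive-direction fitting versus DMSO. Eight-point 1:4 dilutions from 100 uM final, duplicate plates.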
With OCc1c[nH]c2ccccc12 the outcome was “inactive”. With O=C(O)c1ccc2c(c1)nc(C(=O)NC1CCN(C3CC3)CC1)n2Cc1cc(-c2ccc(Cl)s2)on1 the outcome was “inactive”. In the case of NCC(F)(F)C(F)(F)C(F)(F)C(F)(F)F, the outcome is reported as “inactive”. With C=CN1CCCC1=O the outcome was “inactive”. With Nc1ccn([C@@H]2O[C@H](CO)[C@@H](O)[C@@H]2O)c(=O)n1 the outcome was “inactive”. For OC(O)(C(F)C(O)(O)C(F)(F)F)C(F)(F)F, the outcome was “inactive”. With COCc1nnc(-c2ccc[n+]([O-])c2)n1-c1c(Cl)c(Cl)cc2[nH]c(=O)c(=O)[nH]c12 the outcome was “inactive”. With C=CCc1cc(S(=O)(=O)c2ccc(O)c(CC=C)c2)ccc1O the outcome was “inactive”. For FC(F)(F)COC(OCC(F)(F)F)OCC(F)(F)F, the outcome was “inactive”. For Cc1cccc(O)c1C, the outcome was “inactive”. With O=C(O)CO the outcome was “inactive”. In the case of FC(F)C(F)(F)COCC1CO1 (stereo not drawn), the outcome is reported as “inactive”. For NC(N)=O, the outcome was “inactive”. With FC(F)(F)C(F)(F)C(F)(F)C(F)(F)C(F)(F)C(F)(F)I the outcome was “inactive”. For OCCC(F)(F)C(F)(F)C(F)(F)C(F)(F)F, the outcome was “inactive”. For O=C(Cl)C(F)(F)C(F)(F)C(F)(F)C(=O)Cl, the outcome was “inactive”. In the case of O=c1[nH]cnc2c1ncn2[C@H]1CC[C@@H](CO)O1, the outcome is reported as “inactive”. For CCCCCCCCCCCCCCO, the outcome was “inactive”. For CCCCC(CC)C(=O)OCCOCCOCCOC(=O)C(CC)CCCC (stereo not drawn), the outcome was “inactive”. In the case of FC(F)=C(F)C(F)(F)C(F)(F)C(F)(F)C(F)(F)C(F)(F)C(F)(F)F, the outcome is reported as “inactive”. For CC[C@H](C)C(=O)O[C@H]1C[C@H](O)C=C2C=C[C@H](C)[C@H](CC[C@@H](O)C[C@@H](O)CC(=O)O)[C@H]21, the outcome was “inactive”. For OC[C@H]1O[C@@](CO)(O[C@H]2O[C@H](CO)[C@@H](O)[C@H](O)[C@H]2O)[C@@H](O)[C@@H]1O, the outcome was “inactive”. For O=C(N[C@H](CO)[C@H](O)c1ccc([N+](=O)[O-])cc1)C(Cl)Cl, the outcome was “inactive”. For c1ccc2c(c1)-c1cccc3c1c-2cc1ccccc13, the outcome was “inactive”. For C[Si](C)(C)C(F)(F)C(F)(F)C(F)(F)F, the outcome was “inactive”. In the case of CCc1cccc(CC)c1N, the outcome is reported as “inactive”. In the case of S=P(N1CC1)(N1CC1)N1CC1, the outcome is reported as “inactive”. In the case of O=S(=O)(O)CCC(F)(F)C(F)(F)C(F)(F)C(F)(F)C(F)(F)C(F)(F)F, the outcome is reported as “inactive”.
